A selection: hits, their analogues and other compounds. The true share with any hit is near 19%.
HT1080-NT tox – kills 2HG-producing HT-1080-NT fibrosarcoma cells; hit rate 1.6% among 360,000; Potency, µM (doses to about 46.1 µM), hits mostly cytotoxic; HT-1080-NT fibrosarcoma viability, CellTiter-Glo ATP luminescence, 48 h;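 also: NT is the 2HG producing partner of a matched IDH1 knockdown line; nearly all actives have a fitted effect of over 55% in size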
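Fibrosarcoma NT cells, 750 per well in 5% FBS RPMI, were exposed to compound for 48 hours. Viability: CellTiter-Glo luminescence.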
HT1080 IDH1KD tx – HT-1080 IDH1 knockdown cell toxicity (counter line); HT-1080 IDH1 knockdown viability, ATP luminescence, 48 h; hit rate 2% among 360,000; Potency, µM (top dose mostly 46.1 µM), actives largely listed as cytotoxic
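Using the IDH1-knockdown HT-1080 line run in the same batch and compound series as the NT line, viability after 48 h at 37 °C was determined by CellTiter-Glo luminescence and expressed as % activity.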
IL-1B inflam inh – inflammasome signaling inhibition, IL-1 beta readout | activity change, % at 57.5 µM | THP-1 LPS/ATP IL-1B secretion, AlphaLISA, 16 h; stronger effect = lower value | hit rate 4.7% among 360,000 | AID 743279; in the data active = activity change below about -50%; inconclusive = mostly about -30% to -49%
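Secreted IL-1B measured by AlphaLISA bead assay after 16 h compound exposure of THP-1 cells; compounds (final up to 57.5 uM) added 1 h before LPS (250 ng/mL) and ATP (1.25 mM) stimulation; lower signal means less secretion.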
DT40 TDP1 no CPT – qHTS for Inhibitors of human tyrosyl-DNA phosphodiesterase 1 (TDP1): qHTS in cells in absence of CPT | Potency, µM (highest dose often 46.2 µM), most hits filed as inhibitors | DT40 Tdp1-/- hTDP1 cells, no CPT, ATP luminescence, 48 h | hit rate 15% among 420,000; also: nearly all actives have a fitted effect of over 55% in size
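Chicken DT40 Tdp1-/- cells stably complemented with human TDP1 were seeded at 400 cells/well with DMSO in place of 20 nM camptothecin. After compound pinning, cells grew at least 48 hr at 37 °C; viability read by CellTiter-Glo luminescence.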
TDP1 cell CPT – growth inhibition of DT40 Tdp1-/-;hTDP1 cells with camptothecin (screen for TDP1 inhibitors); Potency, µM (series often up to 46.2 µM), most hits filed as inhibitors; chicken DT40 Tdp1-/-;hTDP1 cells + 20 nM CPT, ATP luminescence, 48 h; AID 686979; hit rate 12% among 420,000; also: nearly all actives have a fitted effect of over 55% in size
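Cell growth measured by CellTiter-Glo luminescence after a minimum 48 h, 37 C compound exposure with 20 nM CPT in Tdp1-knockout DT40 cells stably expressing hTDP1, seeded 400/well; qHTS titration format.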
Numbers stand for hits; - = inactive; ? = inconclusive; . = no result shown; ! = not confirmed by another sample. Unless noted, calls follow the shape of the dose curve; as a rule, active = well fitted curve in the direction sought with a large enough effect; inconclusive = small, poorly fitted or top-dose-only effect, or another doubt; inactive = no such curve, though single readings can be large; an effect the other way counts as inactive or inconclusive.

SMILES | HT1080-NT tox | HT1080 IDH1KD tx | IL-1B inflam inh | DT40 TDP1 no CPT | TDP1 cell CPT
CCOc1ccc(CCNC(=O)c2ccc(CS(=O)(=O)c3ccccc3C)o2)cc1OCC | . | . | . | 15µM | ?
Cc1cc(NCCN)nc2ccccc12 | - | - | - | - | -
CN1CC[C@]23c4c5ccc(O)c4O[C@H]2[C@@H](O)C=C[C@H]3[C@H]1C5 | . | . | . | - | -
Cc1ccccc1N1C(=O)NC(=O)/C(=C\c2cc(Br)c(N3CCOCC3)o2)C1=O | - | - | -103 | 7.3µM | 4.1µM
CC(CCc1ccccc1)NC(C)C(O)c1ccc(O)cc1 (centres undefined) | - | - | - | 23µM! | ?
CC(C)CCNC(=O)c1cc(C(=O)c2cc(Br)ccc2O)cn(CCC(C)C)c1=O | - | - | - | ? | ?
COc1ccc(O)c2c(=O)c3c(OC)cc4c(c3oc12)C1C=COC1O4 (centres undefined) | ? | - | - | 0.92µM | 1.3µM
COC(=O)[C@@]12CCCCN1[C@H](c1ccc(-c3ccc(Cl)c(Cl)c3)c(OC)c1)[C@H]1C(=O)N(C)C(=O)[C@H]12 | - | - | - | 16µM | 18µM
CCCN(CCC)C(=O)C(CCC(=O)OCCCN1CCN(CCOC(=O)Cc2c(C)n(C(=O)c3ccc(Cl)cc3)c3ccc(OC)cc23)CC1)NC(=O)c1ccccc1 (centres undefined) | . | . | . | 11µM | 13µM
COc1cccc2c1cc([N+](=O)[O-])c1c(C(=O)O)cc3c(c12)OCO3 | - | - | -58 | 12µM! | 18µM!
O=c1[nH]c(O)c(C=Nc2ccc(Cl)c(C(F)(F)F)c2)c(=O)[nH]1 | - | - | - | - | -
C[C@@H]1O[C@H](C[N+](C)(C)C)C[C@@H]1O | . | . | . | - | -
Cc1ccc([C@H]2N[C@]3(CCCN(Cc4ccc(C(F)(F)F)cc4)C3=O)[C@H]3C(=O)N(Cc4ccccc4)C(=O)[C@@H]23)cc1 | - | - | -70.4 | ? | 23.1µM
CC1=C[C@H](O)CC(C)(C)[C@H]1/C=C/C(C)=C/C=C/C(C)=C/C=C/C=C(C)/C=C/C=C(C)/C=C/C1=C(C)C[C@@H](O)CC1(C)C | . | . | . | ? | -
Cc1cccn2c(=O)c(/C=C(\C#N)c3nc4ccccc4s3)c(Oc3ccc(F)cc3)nc12 | . | . | . | 20.6µM | ?
CCCCOP(=O)(OCCCC)C(O)c1ccc(Br)cc1 (centres undefined) | - | - | - | 18.4µM | 23.1µM
Clc1ccc(Cn2ccnc2)cn1 | - | - | - | - | -
COc1cc2c3cc1Oc1c(OC)c(OC)cc4c1[C@@H](Cc1ccc(O)c(c1)Oc1ccc(cc1)C[C@@H]3N(C)CC2)N(C)CC4 | . | . | . | - | ?
O=c1c2ccccc2nc(/C=C/c2ccc([N+](=O)[O-])o2)n1-c1ccc(O)cc1 | ? | 2.6µM | -88 | 2.3µM | 2.3µM
COC(=O)NC(=S)Nc1ccccc1NC(=S)NC(=O)OC | . | . | - | ? | 21µM!
O=c1[nH]c2ccccc2n1C1CCN(C(c2cccs2)c2nnnn2-c2ccc3c(c2)OCCO3)CC1 (centres undefined) | ? | 3.3µM | - | 2.3µM | 2.9µM
O=[N+]([O-])c1ccc(C(c2ccc([N+](=O)[O-])cc2)c2ccc([N+](=O)[O-])cc2)cc1 | ? | ? | - | 12µM | 7.3µM
COC(=O)C1=C(c2cccc(OCc3ccccc3)c2)C[C@@H]2CC[C@H]1N2C(=O)NCc1ccc(F)cc1 | - | - | - | ? | ?
CC12CCC3C(CCC4(O)CC(O)CCC34C=NO)C1(O)CCC2C1=COC(=O)C1 (centres undefined) | 0.82µM | 0.58µM | -104 | 8.2µM | 16µM
N#CCN1CCN(c2ccc(C(F)(F)F)cc2)CC1 | - | - | - | - | -
SMILES | HT1080-NT tox | HT1080 IDH1KD tx | IL-1B inflam inh | DT40 TDP1 no CPT | TDP1 cell CPT
NS(=O)(=O)c1ccc(-c2ccc(C=C3C(=O)NC(=O)NC3=O)o2)cc1 | - | - | - | - | -
Cc1ccc(N2C(=O)NC(=O)/C(=C/c3ccoc3)C2=O)cc1 | - | - | . | ? | -
O=C1NC(=O)N(c2cccc(Br)c2)C(=O)/C1=C/c1ccsc1 | ? | 23µM | - | ? | ?
N#CC(C#N)=NNc1ccc(OC(F)(F)F)cc1 | . | . | . | 1.1µM | 1.1µM
CCOC(=O)c1cccc(-[n+]2c(-c3ccccc3)cc(-c3ccccc3)cc2-c2ccccc2)c1 | ? | 18µM | -67 | 1.6µM | 1.6µM
CCN1CCOC(c2ccccc2)C1 (centres undefined) | - | - | - | - | -
O=C1NCN(c2ccccc2)C12CCN(C(c1cc3ccccc3o1)c1nnnn1-c1ccc3c(c1)OCCO3)CC2 (centres undefined) | - | - | - | 23µM | 21µM
Cc1cc(C)cc(Oc2nc3ccccn3c(=O)c2/C=C(\C#N)c2nc3ccccc3s2)c1 | . | . | . | 9.2µM | ?
Cc1ccc(Cl)cc1-n1c(O)c(C=NCCCN2CCOCC2)c(=O)[nH]c1=O | - | - | - | - | -
Cc1ccc(OC(=O)N(C)C[C@@H]2OCc3cnnn3CCCC(=O)N([C@H](C)CO)C[C@H]2C)cc1 | - | - | - | - | -
Cc1c(O)c(O)cc2c1CC=C1[C@]3(C)CC[C@]4(C)CC[C@@](C)(C(=O)O)CC4[C@]3(C)CC[C@]12C (some centres undefined) | . | . | . | 4.11µM | 7.31µM
COc1ccc(-c2nc(CSCC(=O)N3CCC4(CC3)OCCO4)c(C)o2)cc1OC | - | - | - | - | -
COC(=O)C1=C(c2cccc(C#N)c2)C[C@@H]2CC[C@H]1N2C(=O)NCc1cccc2ccccc12 | - | - | - | - | ?
CC(=O)N1c2ccc(S(=O)(=O)N3CCCC(C(=O)Nc4cc(C)cc(C)c4)C3)cc2CC1C (centres undefined) | - | - | - | ? | ?
COc1c(OP2(=S)OCC(C)(C)CO2)cnn(C2CCCCC2)c1=O | - | - | - | 21µM | 23µM
CCOP(=O)(C#Cc1ccccc1)C(O)c1ccc(Br)cc1 (centres undefined) | - | - | - | ? | ?
CCCCCCn1c(=O)c(C(=O)Nc2c(C)n(C)n(-c3ccccc3)c2=O)c(O)c2ccccc21 | ? | - | - | 6.51µM | 5.17µM
COC1C=CC23c4cc5c(cc4CN(CC2O)C3C1)OCO5 (centres undefined) | . | . | . | 1.3µM | 2.1µM
Cc1ccc(OP(=O)(NC(C)c2ccccc2)Oc2ccc(C)cc2)cc1 (centres undefined) | - | ? | - | ? | ?
C[N+]12CCC(CC1)C(OC(=O)C(O)(c1ccccc1)c1ccccc1)C2 (centres undefined) | ? | - | - | - | -
O=C1NC(=O)C(=CN2CCc3ccccc32)C(=O)N1 | - | - | - | - | ?
Cc1cccc(Oc2nc3c(C)cccn3c(=O)c2/C=C(\C#N)c2nc3ccccc3s2)c1 | . | . | . | 18.4µM | ?
C/C=C(\C)C(=O)OC1CC(OC(C)=O)[C@@]2(C(=O)OC)COC3C2[C@@]12CO[C@](O)(C(=O)OC)C2[C@](C)(C12OC1(C)C1CC2OC2OC=C[C@]21O)C3O (some centres undefined) | . | . | . | - | -
N#Cc1cc(NC(=O)c2ccc(Cl)cc2)ccc1Sc1ccccc1 | ? | 20.6µM | -60.9 | 16.4µM | 20.6µM
COc1ccc(-n2c(O)c(/C=C3\C=Nc4ccc(Br)cc43)c(=O)[nH]c2=O)cc1 | - | - | - | ? | ?
COc1ccc2c(c1OC)C(=O)OC2C1c2cc3c(cc2CCN1C)OCO3 (centres undefined) | - | - | - | - | -
O=C1NC[C@H](CCCCN2C[C@H](Cc3ccccc3)N(CC3CCCCC3)C(=O)C2=O)N(CCC2CCCCC2)C1=O | - | - | - | ? | ?
